# From PubChem BioAssay AID1053118 (Broad Institute, 2014)
# Results with a measured potency or affinity are listed apart. The source made the active and inactive calls.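 Rule for the calls: active = fitted half-maximal concentration for ATP signal loss at most twice the top valid dose; inconclusive = flat curve between -70 and -30%, or an invalid fit; inactive = flat within ±30%, wrong direction, or potency past limit.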
# Assay: viability loss in HepG2 hepatoma cells – cell-based, cherry-picks, set 5, cytotoxicity control, dose response (AID 1053118)
# Conditions: ATP luminescence, 72 h; series mostly up to 26 µM
row,Compound,outcome
1,C[C@@H]1CN([C@@H](C)CO)C(=O)c2cc(-c3ccccc3)cnc2O[C@H]1CN(C)C(=O)c1cccc(F)c1,inactive
2,CCCc1cc(C(=O)OC)c(NC(=O)CCC(=O)O)s1,inactive
3,Cc1ccc(Nc2nnc(SCc3ccccc3)s2)cc1,inactive
4,Cc1cccc(NC(=O)c2ccc(S(=O)(=O)N3CCCCC3)cc2)n1,inactive
5,C[C@@H]1CN([C@@H](C)CO)C(=O)c2cc(NC(=O)C3CCCCC3)ccc2O[C@@H]1CN(C)Cc1ccc(-c2ccccc2)cc1,inactive
6,CO[C@@H]1CN(C)C(=O)c2cc(NC(=O)Nc3ccc(Cl)c(Cl)c3)ccc2OC[C@H](C)NC[C@H]1C,inactive
7,N#Cc1ccc(-c2ccc3c(c2)[C@@H]2[C@@H](CCN2S(=O)(=O)c2cccc(F)c2)[C@@H](CO)N3)cc1,inactive
8,COCC(=O)Nc1ccc2c(c1)C(=O)N(C)[C@H]1CC[C@H](CC(=O)NCc3ccccc3Cl)O[C@H]1CO2,inactive
9,CC(C)NC(=O)N(C)C[C@H]1Oc2ccc(NC(=O)CCN3CCOCC3)cc2C(=O)N([C@H](C)CO)C[C@@H]1C,inactive
10,COc1ccc(Cl)cc1NC(=O)CSc1nc(Nc2ccccc2)nc(N2CCOCC2)n1,inactive
11,Cc1ccc(NC(=O)COC(=O)c2cc(Cl)ccc2[N+](=O)[O-])c(C)c1,inactive
12,O=C(OCC(O)C(O)COC(=O)c1ccccc1)c1ccccc1 (stereo not given),inactive
13,C[C@H](CO)N1C[C@H](C)[C@H](CN(C)Cc2ccccc2)Oc2ncc(-c3ccccc3)cc2C1=O,inactive
14,N#Cc1ccc(-c2ccc3c(c2)[C@@H]2[C@@H](CCN2S(=O)(=O)c2ccccc2F)[C@H](CO)N3)cc1,inactive
15,CC(C)C(=O)Nc1ccc2c(c1)C(=O)N(C)[C@@H]1CC[C@H](CC(=O)O)O[C@@H]1CO2,inactive
16,Cc1ccc(S(=O)(=O)N2CC[C@@H]3[C@H]2c2cc(-c4cccc(C(=O)N(C)C)c4)ccc2N[C@@H]3CO)cc1,inactive
17,O=S(=O)(c1ccccc1F)N1CC[C@@H]2[C@H]1c1cc(-c3cccc(F)c3)ccc1N[C@@H]2CO,inactive
18,COC(=O)C[C@H]1CC[C@@H]2[C@H](COc3ccc(NC(=O)Cc4cccs4)cc3C(=O)N2C)O1,inactive

row,Compound,outcome
1,COc1ccc(-c2csc(CCn3nc(C)cc3C)n2)cc1OC,inactive
2,CCCCNC(=O)Nc1nc2ccc(CC)cc2s1,inactive
3,C[C@@H](O)C#Cc1ccc2c(c1)O[C@@H](CN(C)C)[C@@H](C)CN([C@@H](C)CO)S2(=O)=O,inactive
4,COc1ccccc1CNc1nc(NCc2cnc(C)cn2)c2sccc2n1,inactive
5,CC(C)(C)[S@@](=O)N1Cc2cc(C(=O)NCc3ccccc3F)nc(-c3cccc(-c4ccncc4)c3)c2[C@H]1CCO,inactive
6,Cc1ccc(S(=O)(=O)N2CC[C@@H]3[C@H](CO)Nc4ccc(-c5cccc(C(=O)N(C)C)c5)cc4[C@@H]32)cc1,inactive
7,C[C@@H]1CN([C@H](C)CO)C(=O)c2cc(NC(=O)C3CCCCC3)ccc2O[C@H]1CN(C)Cc1ccc(-c2ccccc2)cc1,inactive
8,N#C[C@@H]1[C@@H](c2ccccc2C2=CCCCC2)[C@H](CO)N1S(=O)(=O)c1ccccc1,inactive
9,Cc1ccc(O)c(-c2cc(-c3cccc(Br)c3)n[nH]2)c1,inactive
10,C[C@@H]1CN([C@H](C)CO)C(=O)c2cc(-c3ccccc3)cnc2O[C@H]1CN(C)Cc1ccccc1,inactive
11,COc1ccc(CCNC(=O)C2CCN(Cc3nc(-c4ccccc4F)oc3C)CC2)cc1OC,inactive
12,CN1c2ccc(-c3ccccc3)cc2[C@H]2[C@H](CCN2C(=O)CN2CCOCC2)[C@@H]1CO,inactive
13,COC(=O)C[C@@H]1CC[C@@H]2[C@@H](COc3ccc(NC(=O)Cc4cccs4)cc3C(=O)N2C)O1,inactive
14,C[C@H](O)C#Cc1ccc2c(c1)O[C@H](CN(C)C)[C@H](C)CN([C@H](C)CO)S2(=O)=O,inactive
15,N#Cc1ccc(-c2ccc3c(c2)[C@@H]2[C@@H](CCN2S(=O)(=O)c2cccc(F)c2)[C@H](CO)N3)cc1,inactive
16,C[C@@H]1CN([C@@H](C)CO)C(=O)c2cc(NC(=O)CCCN(C)C)ccc2O[C@H]1CN(C)Cc1ccc(-c2ccccc2)cc1,inactive
17,CC(C)CNC(=O)c1coc(=O)c(Br)c1,inactive
